Test results from PubChem BioAssay (EPA / NIEHS).
Records with an inconclusive call do not appear. Active and inactive are the calls of the source. How the source made its calls: active means hit-call score of the fitted dose curve at least 0.9, where 1 is the maximum; inconclusive means response in the unintended direction; inactive means score below 0.9.

Read-out: Cytochrome P450 3A4 (Homo sapiens) (UniProt P08684)
Test: CLD_CYP3A4_24hr: CellzDirect (CLD) Gene Expression Assay for xenobiotic metabolism (CYP3A4) at 24 hours (AID 2283689)
Procedure: CLD_24hr is a cell-based, multiplexed-readout assay that uses hepatocyte, a human liver primary cell, with measurements taken at 24 hours after chemical dosing in a 96-well plate.CLD_CYP3A4_24hr is one of 16 assay component(s) measured or calculated from the CLD_24hr assay. It is designed to make measurements of mRNA induction, a form of inducible reporter, as detected with chemiluminescence signals by Quantitative Nuclease Protection Assay (qNPA) technology.Data from the assay component CLD_CYP3A4_24hr was analyzed at the endpoint, CLD_CYP3A4_24hr, in the positive analysis fitting direction relative to DMSO as the negative control and baseline of activity. Using a type of inducible reporter, gain-of-signal activity can be used to understand changes in the reporter gene as they relate to the gene CYP3A4. Furthermore, this assay endpoint can be referred to as a primary readout. To generalize the intended target to other relatable targets, this assay endpoint is annotated to the cyp intended target family, where subfamily is xenobiotic metabolism.
Human hepatocyte cultures were treated daily for two consecutive days with fresh dosing solutions containing appropriate concentrations of the 320 ToxCast chemicals (chemical identities were blinded to CellzDirect and other ToxCast collaborators), vehicle control (0.2% DMSO), and positive control inducers as summarized in Table 1. Due to the large number of treatment groups and chemicals examined, the ToxCast chemicals were divided into two groups (spanning two independent cultures of hepatocytes from separate donor preparations (Hu778: ToxCast plates 1 and 2; Hu776: ToxCast plates 3 and 4). Each preparation of human hepatocyte cultures was treated with respective vehicle control, medium only control, set of six positive controls/reference chemicals for the five hepatic receptor pathways, and a subset of eight of the ToxCast chemicals (indoxacarb, pyrithiobac-sodium, norflurazon, cyhalofop-butyl, methomyl, thiram, acetochlor, and propiconazole). These replicate data, coupled with internal replicates designed within the blinded ToxCast chemical library, provided additional data to evaluate interindividual differences between hepatocyte preparations and their potential impact on chemical profiles.Cell morphology and integrity were evaluated using phase-contrast microscopy as an indicator of hepatocyte cell health (Tyson & Green, 1987). Cultures for each treatment group (i.e., media, vehicle [0.2% DMSO], positive control inducers [multiple concentrations], and the ToxCast chemicals [multiple concentrations]) were observed and cell morphology was assessed relative to vehicle control cultures at each harvest time point (0, 6, 24, or 48 h). […] Images were evaluated at the conclusion of the study to assess changes in cell integrity and account for the effects of chemical exposure on uncharacteristic changes in concentration-dependent gene expression profiles. The results from these determinations of apparent cytotoxicity were annotated (yes/no) alongside the corresponding qNPA data for reference.At the conclusion of each treatment period, hepatocyte cultures (96-well) were washed with 1 volume of HBSS, lysed by addition of 25 ul ArrayPlate lysis buffer (HTG, Tucson, AZ), and 70 ul/well of Denaturation Oil, denatured by incubation at 95C for 10 min, and frozen at approximately -70C until analysis by nuclease protection assay (qNPA) (Roberts et al., 2007). For qNPA analysis, cell lysates were thawed at 50C for approximately 30 min, qNPA probes were added, and samples were incubated at 95C for 10 min to begin the detection process by denaturing the target RNA, dissociating the duplexes and secondary structure hybridization. At the conclusion of the hybridization period, S1 nuclease reagent was added to each sample to digest all nonprotected nucleotides at 50C for 60-90 min. […]

Sequence of Cytochrome P450 3A4 (Homo sapiens) (P08684 whole entry, looked up): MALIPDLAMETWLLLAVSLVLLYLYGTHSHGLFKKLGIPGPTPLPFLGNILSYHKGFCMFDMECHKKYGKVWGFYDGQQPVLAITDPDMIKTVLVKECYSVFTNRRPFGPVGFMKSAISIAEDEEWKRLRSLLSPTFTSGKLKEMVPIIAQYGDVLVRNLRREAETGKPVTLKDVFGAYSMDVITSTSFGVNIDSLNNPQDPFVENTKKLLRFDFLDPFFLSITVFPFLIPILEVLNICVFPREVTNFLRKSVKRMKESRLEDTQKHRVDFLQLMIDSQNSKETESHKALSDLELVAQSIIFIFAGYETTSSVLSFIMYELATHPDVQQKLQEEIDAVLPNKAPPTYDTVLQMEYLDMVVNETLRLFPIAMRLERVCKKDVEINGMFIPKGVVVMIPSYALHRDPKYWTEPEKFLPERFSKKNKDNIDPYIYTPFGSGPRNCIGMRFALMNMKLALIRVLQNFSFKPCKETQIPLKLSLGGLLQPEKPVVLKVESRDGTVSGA

Structure (SMILES)	outcome	AC50
CC(C)=CC1C(C(=O)OCc2coc(Cc3ccccc3)c2)C1(C)C (stereo not given)	inactive	–
CCCN(CC)CC1COC2(CCC(C(C)(C)C)CC2)O1 (stereo not given)	–	4.82 µM (active)
Cc1cnc(C2=NC(C)(C(C)C)C(=O)N2)c(C(=O)O)c1 (stereo not given)	inactive	–
COC(=O)N(C(=O)N1CO[C@@]2(C(=O)OC)Cc3cc(Cl)ccc3C2=N1)c1ccc(OC(F)(F)F)cc1	–	6.53 µM (active)
COc1cc(OC)nc(NC(=O)NS(=O)(=O)c2ncccc2OCC(F)(F)F)n1	inactive	–
C=CCOC(=O)C(C)(C)OC(=O)c1cc(-n2c(=O)cc(C(F)(F)F)n(C)c2=O)ccc1Cl	–	0.47 µM (active)
CC(C)N1C(=O)c2ccccc2NS1(=O)=O	inactive	–
O=c1n(Cl)c(=O)n(Cl)c(=O)n1Cl	inactive	–
CCOC(=O)C(C)OC(=O)c1cc(Oc2ccc(C(F)(F)F)cc2Cl)ccc1[N+](=O)[O-] (stereo not given)	–	3.19 µM (active)
CCOc1cc(C(C)(C)C)ccc1C1COC(c2c(F)cccc2F)=N1 (stereo not given)	–	1.9 µM (active)
CSC(=O)c1c(C(F)F)nc(C(F)(F)F)c(C(=O)SC)c1CC(C)C	–	2.07 µM (active)
O=C(O)c1c(Cl)ccc2cc(Cl)cnc12	inactive	–
COCc1cnc(C2=NC(C)(C(C)C)C(=O)N2)c(C(=O)O)c1 (stereo not given)	inactive	–
CCOP(=O)(OCC)Oc1nc(Cl)c(Cl)cc1Cl	–	3.97 µM (active)
Clc1nc(Cl)nc(Nc2ccccc2Cl)n1	inactive	–
Clc1cccc(C(Cl)(Cl)Cl)n1	inactive	–
CS(=O)(=O)c1cc(C(F)(F)F)ccc1C(=O)c1cnoc1C1CC1	–	9.79 µM (active)
N#CN=C1SCCN1Cc1ccc(Cl)nc1	–	10.9 µM (active)
CCCC(=NOCC)C1=C(O)CC(CC(C)SCC)CC1=O (stereo not given)	–	32.9 µM (active)
CCNP(=S)(OC)O/C(C)=C/C(=O)OC(C)C (stereo not given)	–	1.94 µM (active)

Structure (SMILES)	outcome	AC50
Cc1c(COC(=O)[C@@H]2[C@H](/C=C(\Cl)C(F)(F)F)C2(C)C)cccc1-c1ccccc1	–	6.84 µM (active)
CCN(CC)c1nc(C)cc(OP(=S)(OC)OC)n1	–	3.81 µM (active)
CC(C)Nc1nc(Cl)nc(NC(C)C)n1	–	6.2 µM (active)
COC(=O)NC(=S)Nc1ccccc1NC(=S)NC(=O)OC	–	3.97 µM (active)
CCOc1nc(F)cc2nc(S(=O)(=O)Nc3c(Cl)cccc3Cl)nn12	–	2.93 µM (active)
CN=C=S	inactive	–
OC(c1ccc(Cl)cc1)(c1ccc(Cl)cc1)C(Cl)(Cl)Cl	–	4.09 µM (active)
CO/N=C(/C1=NOCCO1)c1ccccc1Oc1ncnc(Oc2ccccc2Cl)c1F	inactive	–
CC1(C)CCC(=Cc2ccc(Cl)cc2)C1(O)Cn1cncn1 (stereo not given)	inactive	–
COP(=S)(OC)Oc1ccc([N+](=O)[O-])c(C)c1	–	16.6 µM (active)
CC(C)(C)C(=O)C(Oc1ccc(Cl)cc1)n1cncn1 (stereo not given)	–	1.63 µM (active)
CCSC(=O)N1CCCCCC1	–	0.0865 µM (active)
COC(=O)NS(=O)(=O)c1ccc(N)cc1	inactive	–
COP(=S)(OC)SCn1nnc2ccccc2c1=O	–	20 µM (active)
CC(C)NC(=O)N1CC(=O)N(c2cc(Cl)cc(Cl)c2)C1=O	–	9.31 µM (active)
CCCCC(O)(Cn1cncn1)c1ccc(Cl)cc1Cl (stereo not given)	–	1.13 µM (active)
CCN(CC)C(=O)C(C)Oc1cccc2ccccc12 (stereo not given)	inactive	–
N#Cc1c[nH]cc1-c1cccc2c1OC(F)(F)O2	–	4.26 µM (active)
COP(=O)(OC)O/C(C)=C/C(=O)N(C)C	inactive	–
O=P(O)(O)CCCl	inactive	–
